# This is part of a sample that, as a whole, favours compounds with a hit. Of some 83,000 tested, about 20% had one in any assay.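 Interpretation: 100, growth as untreated; towards 0, rising growth inhibition; 0, no net growth; 0 to -100, cell death. Compounds scoring below 10 were considered active.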 Active and inactive are the calls of the source.
# Tested on: MDA-MB-231 breast
# Experiment: NCI-60 one-dose screen, 48 h (100 = growth as untreated, 0 = no growth, -100 = all killed)
# Settings: 10 µM unless noted
row,SMILES,growth
1,O=C1/C(=C/c2ccc(O)cc2)COc2ccc(-c3ccccc3)cc21,94.6% (inactive)
2,CC(=O)N1N=C(c2cccc(Nc3ccncc3)c2)CC1c1ccc2c(c1)OCO2 (stereo unspecified),86.9% (inactive)
3,Clc1nc(Cl)c2ncn(CCOCCn3cnc4c(Cl)nc(Cl)nc43)c2n1,-89.9% (active)
4,COc1ccc(/C=C2\COc3ccc(-c4ccccc4)cc3C2=O)cc1O,41.6% (inactive)
5,Cc1c2c(cc[n+]1Cc1ccccc1)c1ccc(OCC3CCCCC3)cc1n2CC1CCCCC1,-92% (active)
6,CC[N+](CC)(CCCC(C)[N+]1(Cc2ccccc2)C(C)=CC=C1C)Cc1ccccc1 (stereo unspecified),78.6% (inactive)
7,CN1C(=O)N(C)[C@H]2NC(NN)=N[C@H]21,102% (inactive)
8,O=C(Nc1cccc(Cl)c1)Oc1c(Br)c(Br)c(Br)c(Br)c1Br,103% (inactive)
9,NC(=O)c1ncn(C2OC(CO)C(O)C2O)n1 (stereo unspecified),103% (inactive)
10,COc1cc(/C=C/C(=O)c2c(C)oc3nc[nH]c(=O)c23)ccc1O,106% (inactive)
11,COc1cc(NCCCN(CC(C)C)CC(C)C)c2ncccc2c1,88.7% (inactive)
12,O=[N+]([O-])c1cccc(-c2nc(-c3ccc(Cl)cc3Cl)cn2-c2ccccc2)c1,-14.6% (active)
13,O=C(N/N=C/c1ccc(F)cc1)c1ccccc1Nc1cccc(C(F)(F)F)c1,117% (inactive)
14,COc1ccc(Cn2nc(-c3cc(OC)c(OC)c(OC)c3)c3c2CCc2cnoc2-3)cc1OC,52.7% (inactive)
15,Fc1ccc(C2CC(c3cccc(Nc4ccncc4)c3)=NN2c2ccccc2)cc1 (stereo unspecified),64.3% (inactive)
16,CCn1cc(C2NC(=O)c3ccccc3N2)c2cccc(C)c21 (stereo unspecified),15.3% (inactive)
17,Cc1nc2sc(C(=O)Nc3ccccc3)c(N)c2cc1C(=O)c1ccc(C(F)(F)F)cc1,101% (inactive)
18,CC(=O)c1c(C)[nH]c(-c2nc3ccc(N4CCN(C)CC4)cc3[nH]2)c1-c1ccccc1,32% (inactive)
19,CCC1(CC)NC(=O)c2c(c3ccc(Cl)c(Cl)c3n2C)C1C#N (stereo unspecified),71.2% (inactive)

row,SMILES,growth
1,O=C(Nc1ccc(F)cc1)c1c(NC(=O)C(F)(F)F)sc2c1CCCCC2,-20.4% (active)
2,O=C(NCCN1CCOCC1)OCc1nc2nc(Cl)nc(N3CCOCC3)c2[nH]1,22.9% (inactive)
3,CC(C)[N+](C)(CCOC(COc1ccccc1)COc1ccccc1)C(C)C,98% (inactive)
4,COc1ccc(C(=O)c2cc3c(N)c(C(=O)Nc4cccc(Cl)c4C)sc3nc2C)cc1,15% (inactive)
5,COc1ccccc1/C=C1\Oc2cc(OCCCN3CCCC3)ccc2C1=O,86.5% (inactive)
6,CCc1nc(C)cn1C(=O)OCc1nc2nc(Cl)nc(N3CCOCC3)c2[nH]1,-42.9% (active)
7,CN1CCN(c2cc(F)c(NC3=C(Cl)C(=O)c4ncccc4C3=O)c(F)c2)CC1,-32% (active)
8,COc1ccc(Cl)cc1NC(=O)c1c(NC(=O)C(F)(F)C(F)(F)F)sc2c1CCCCC2,-18.6% (active)
9,COc1ccccc1/C=C1\COc2ccc(-c3ccccc3)cc2C1=O,43.8% (inactive)
10,O=C(O)CCCCCCCCCCCCCCC(=O)O,98.2% (inactive)
11,NC(=O)C1(N2CCCCC2)CCN(CCCC(=O)c2ccc(F)cc2)CC1,29.7% (inactive)
12,CCN1C(=O)/C(=c2\sc3n(c2=O)NC2C(N=3)N(CC)C(=O)N2CC)c2ccccc21 (stereo unspecified),19.9% (inactive)
13,CCCCCCCCCCCCCCCC(=O)OC[C@@]1(O)C[C@@]23CC[C@@H]4C(C)(C)[C@H](O)CC[C@@]4(C)[C@@H]2CC[C@H]1C3,110% (inactive)
14,CCOC(=O)c1ccc(Nc2ccnc(SCC(=O)c3ccc(C#N)cc3)n2)cc1,81.2% (inactive)
15,O=S(=O)(c1cccc(NC2=Nc3cccc4cccc2c34)c1)N1CCCC1,77.1% (inactive)
16,COc1ccccc1N1CCN(C(=O)c2ccc3nc(NC(=O)c4ccc(NCCc5ccccc5)c([N+](=O)[O-])c4)sc3c2)CC1,75.7% (inactive)
17,CCN(CC)CCOC(COc1cc(C)cc(C)c1)COc1cc(C)cc(C)c1,23.8% (inactive)
18,COc1ccc(Nn2c(SCC(=O)Nc3nc(-c4ccc(Cl)cc4)cs3)nc(C)c2C)cc1,79.7% (inactive)
19,CC1=CC2(C)/C=C(C)/C=C\CC(O)/C=C3/C=CC(=C4C(=O)OC2(CC1C)C4=O)OC3 (stereo unspecified),24.2% (inactive)

# Tested on: SF-268 CNS
# Experiment: as above
# Settings: 10 µM unless noted
row,SMILES,growth
1,O=C1/C(=C/c2ccc(O)cc2)COc2ccc(-c3ccccc3)cc21,69.1% (inactive)
2,CC(=O)N1N=C(c2cccc(Nc3ccncc3)c2)CC1c1ccc2c(c1)OCO2 (stereo unspecified),91.8% (inactive)
3,Clc1nc(Cl)c2ncn(CCOCCn3cnc4c(Cl)nc(Cl)nc43)c2n1,-83.3% (active)
4,COc1ccc(/C=C2\COc3ccc(-c4ccccc4)cc3C2=O)cc1O,13.3% (inactive)
5,Cc1c2c(cc[n+]1Cc1ccccc1)c1ccc(OCC3CCCCC3)cc1n2CC1CCCCC1,-98.7% (active)
6,CC[N+](CC)(CCCC(C)[N+]1(Cc2ccccc2)C(C)=CC=C1C)Cc1ccccc1 (stereo unspecified),98.9% (inactive)
7,CN1C(=O)N(C)[C@H]2NC(NN)=N[C@H]21,94% (inactive)
8,O=C(Nc1cccc(Cl)c1)Oc1c(Br)c(Br)c(Br)c(Br)c1Br,91.4% (inactive)
9,NC(=O)c1ncn(C2OC(CO)C(O)C2O)n1 (stereo unspecified),98% (inactive)
10,COc1cc(/C=C/C(=O)c2c(C)oc3nc[nH]c(=O)c23)ccc1O,99.6% (inactive)
11,COc1cc(NCCCN(CC(C)C)CC(C)C)c2ncccc2c1,89.5% (inactive)
12,O=[N+]([O-])c1cccc(-c2nc(-c3ccc(Cl)cc3Cl)cn2-c2ccccc2)c1,0.437% (active)
13,O=C(N/N=C/c1ccc(F)cc1)c1ccccc1Nc1cccc(C(F)(F)F)c1,82.6% (inactive)
14,COc1ccc(Cn2nc(-c3cc(OC)c(OC)c(OC)c3)c3c2CCc2cnoc2-3)cc1OC,68% (inactive)
15,Fc1ccc(C2CC(c3cccc(Nc4ccncc4)c3)=NN2c2ccccc2)cc1 (stereo unspecified),73.1% (inactive)
16,CCn1cc(C2NC(=O)c3ccccc3N2)c2cccc(C)c21 (stereo unspecified),43.2% (inactive)
17,Cc1nc2sc(C(=O)Nc3ccccc3)c(N)c2cc1C(=O)c1ccc(C(F)(F)F)cc1,101% (inactive)
18,CC(=O)c1c(C)[nH]c(-c2nc3ccc(N4CCN(C)CC4)cc3[nH]2)c1-c1ccccc1,53.6% (inactive)
19,CCC1(CC)NC(=O)c2c(c3ccc(Cl)c(Cl)c3n2C)C1C#N (stereo unspecified),90.3% (inactive)

row,SMILES,growth
1,O=C(Nc1ccc(F)cc1)c1c(NC(=O)C(F)(F)F)sc2c1CCCCC2,4.27% (active)
2,O=C(NCCN1CCOCC1)OCc1nc2nc(Cl)nc(N3CCOCC3)c2[nH]1,27% (inactive)
3,CC(C)[N+](C)(CCOC(COc1ccccc1)COc1ccccc1)C(C)C,94.5% (inactive)
4,COc1ccc(C(=O)c2cc3c(N)c(C(=O)Nc4cccc(Cl)c4C)sc3nc2C)cc1,18.4% (inactive)
5,COc1ccccc1/C=C1\Oc2cc(OCCCN3CCCC3)ccc2C1=O,90.3% (inactive)
6,CCc1nc(C)cn1C(=O)OCc1nc2nc(Cl)nc(N3CCOCC3)c2[nH]1,-64% (active)
7,CN1CCN(c2cc(F)c(NC3=C(Cl)C(=O)c4ncccc4C3=O)c(F)c2)CC1,48.7% (inactive)
8,COc1ccc(Cl)cc1NC(=O)c1c(NC(=O)C(F)(F)C(F)(F)F)sc2c1CCCCC2,6.13% (active)
9,COc1ccccc1/C=C1\COc2ccc(-c3ccccc3)cc2C1=O,22.1% (inactive)
10,O=C(O)CCCCCCCCCCCCCCC(=O)O,98.9% (inactive)
11,NC(=O)C1(N2CCCCC2)CCN(CCCC(=O)c2ccc(F)cc2)CC1,38.4% (inactive)
12,CCN1C(=O)/C(=c2\sc3n(c2=O)NC2C(N=3)N(CC)C(=O)N2CC)c2ccccc21 (stereo unspecified),63.9% (inactive)
13,CCCCCCCCCCCCCCCC(=O)OC[C@@]1(O)C[C@@]23CC[C@@H]4C(C)(C)[C@H](O)CC[C@@]4(C)[C@@H]2CC[C@H]1C3,101% (inactive)
14,CCOC(=O)c1ccc(Nc2ccnc(SCC(=O)c3ccc(C#N)cc3)n2)cc1,78% (inactive)
15,O=S(=O)(c1cccc(NC2=Nc3cccc4cccc2c34)c1)N1CCCC1,79.1% (inactive)
16,COc1ccccc1N1CCN(C(=O)c2ccc3nc(NC(=O)c4ccc(NCCc5ccccc5)c([N+](=O)[O-])c4)sc3c2)CC1,67.6% (inactive)
17,CCN(CC)CCOC(COc1cc(C)cc(C)c1)COc1cc(C)cc(C)c1,56.6% (inactive)
18,COc1ccc(Nn2c(SCC(=O)Nc3nc(-c4ccc(Cl)cc4)cs3)nc(C)c2C)cc1,66.1% (inactive)
19,CC1=CC2(C)/C=C(C)/C=C\CC(O)/C=C3/C=CC(=C4C(=O)OC2(CC1C)C4=O)OC3 (stereo unspecified),-22.4% (active)

# Source: PubChem BioAssay (NCI)
